From the supplement of paper PMC13380429

What was measured:
[1] = system: Vero E6 infected with SARS-CoV-2; assay: morphology score (similarity to uninfected cells); higher = more like uninfected cells; conditions: 24 h
[2] = system: Vero E6 infected with SARS-CoV-2; assay: SARS-CoV-2 infection rate relative to infected DMSO; higher = more infection, active = 60 or less; conditions: 24 h

| Compound | morphology score [1] | SARS-CoV-2 infection rate [2] |
| --- | --- | --- |
| COc1cc(N)c(Cl)cc1C(=O)OCCCN1CCCCC1 (10 µM) | 0.0833 | 100% (inactive) |
| CC(C)(C)c1ccc(C(=O)CCCN2CCC(OC(c3ccccc3)c3ccccc3)CC2)cc1 [ebastine] (10 µM) | 0.606 | 50% (active) |
| O=C(CCCCCCC(=O)Nc1ccccc1)NO [vorinostat] (0.833333 µM) | 0.00344 | 118% (inactive) |
| c1ccc(Cn2c(-c3ccc(OC[C@H](C4CCNCC4)n4c(-c5ccccc5)nc5ccccc54)cc3)nc3ccccc32)cc1 [deltarasin] (0.833333 µM) | 0.147 | 96% (inactive) |
| CCO[C@@H](Cc1ccc(OCCc2ccc(OS(C)(=O)=O)cc2)cc1)C(=O)O [tesaglitazar] (10 µM) | 0.194 | 110% (inactive) |
| C[C@@H](Oc1ccc2[nH]nc(/C=C/c3cnn(CCO)c3)c2c1)c1c(Cl)cncc1Cl (10 µM) | -0.00865 | 120% (inactive) |
| Nc1ncn([C@H]2C[C@H](O)[C@@H](CO)O2)c(=O)n1 [decitabine] (10 µM) | 0.0186 | 104% (inactive) |
| Cc1cc(C)c(S(=O)(=O)n2cc(C)cc2C)c(C)c1 (10 µM) | 0.0664 | 102% (inactive) |
| CCCN(CCc1cccs1)[C@H]1CCc2c(O)cccc2C1 [rotigotine] (10 µM) | -0.0144 | 96.5% (inactive) |
| CN(CCOc1ccc(CC2SC(=O)NC2=O)cc1)c1ccccn1 (stereo not drawn) [rosiglitazone] (10 µM) | 0.279 | 92.5% (inactive) |
| CCCCc1nc(Cl)c(CO)n1Cc1ccc(-c2ccccc2-c2nnn[nH]2)cc1 [losartan] (10 µM) | 0.0837 | 99.5% (inactive) |
| C/C(=C\C(=O)Nc1ccccc1C(=O)O)c1ccc2ccccc2c1 (10 µM) | 0.23 | 103% (inactive) |
| COc1cc(S(C)(=O)=O)ccc1Nc1nc2ccc(-c3ccc(NC(=O)[C@H](C)c4ccc(F)cc4)cc3)cn2n1 (10 µM) | -0.122 | 105% (inactive) |
| O=c1oc2ccccc2c(O)c1Cc1c(O)c2ccccc2oc1=O [dicoumarol] (10 µM) | 0.0403 | 108% (inactive) |
| O=C(/C=C/c1ccc(O)c(O)c1)OCCc1ccccc1 [caffeic-acid-phenethyl-ester] (10 µM) | -0.0125 | 79% (inactive) |
| CC(C)NC(=O)c1ccc(C#Cc2ccncc2)cn1 (10 µM) | 0.0135 | 102% (inactive) |
| CCN(CC)CCCCNc1ncc2cc(-c3c(Cl)cccc3Cl)c(NC(=O)NC(C)(C)C)nc2n1 (0.833333 µM) | 0.085 | 117% (inactive) |
| O=C1NCN(c2ccccc2)C12CCN(CCCC(c1ccc(F)cc1)c1ccc(F)cc1)CC2 [fluspirilene] (10 µM) | 0.056 | 113% (inactive) |
| Cc1ccc(S(=O)(=O)Nc2ccc3c(c2)c(C(=O)C(F)(F)F)cn3CC(=O)N[C@@H](CC(C)C)C(=O)O)cc1 (10 µM) | 0.0604 | 104% (inactive) |
| CC(C)=CCC/C(C)=C/CC/C(C)=C/C=C/C(C)=C/C(=O)O [peretinoin] (10 µM) | -0.00242 | 108% (inactive) |
| Cc1cccc(Nc2ccccc2C(=O)O)c1C [mefenamic-acid] (10 µM) | 0.0628 | 99.5% (inactive) |
| Nc1nc(O)c2ncn(CCC(CO)CO)c2n1 [penciclovir] (10 µM) | 0.0743 | 93.5% (inactive) |
| CCCC(=O)Nc1ncnc2c1ncn2[C@@H]1O[C@@H]2COP(=O)(O)O[C@H]2[C@H]1OC(=O)CCC [bucladesine] (10 µM) | 0.0459 | 104% (inactive) |
| CCS(=O)(=O)c1ccc2oc(-c3ccc4ccccc4c3)nc2c1 [ezutromid] (10 µM) | 0.174 | 98.5% (inactive) |
| C=CCN1C[C@H](C)N([C@H](c2ccc(C(=O)N(CC)CC)cc2)c2cccc(O)c2)C[C@H]1C (10 µM) | 0.1 | 105% (inactive) |
| CNCc1ccc(-c2cc(-c3nc(-c4ccc(S(=O)(=O)C(C)C)cc4)cnc3N)on2)cc1 (0.833333 µM) | 0.565 | 52% (active) |
| O=c1oc2cc(O)ccc2s1 [tioxolone] (10 µM) | 0.0494 | 104% (inactive) |
| COc1ccc(COc2ccc(Cc3cnc(N)nc3N)cc2OC)cc1 (10 µM) | -0.072 | 112% (inactive) |
| COc1ccc(-c2cc(=O)c3c(O)cc(O)cc3o2)cc1O [diosmetin] (10 µM) | 0.205 | 106% (inactive) |
